Assays:
Experiment in all cases: PBM binding z-score (relative to random genomic background probes); higher = stronger binding; sequences stand for … in GC…GCGATTGACAGCGTAGAATGAAGG
[1] = system: PPARg:RXRa DBDmut IVT, anti-RXR (DBD mutation: RXRa K156A/R161A, NR concentration 270 nM, RXRa partner concentration 90 nM)
Method in brief: (§1)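 Custom Agilent 4×180K protein-binding microarrays carried double-stranded probes. Their 34-nt variable regions held direct-repeat seeds, single-nucleotide variants, half-site ablations and random human genomic background sequences. Arrays were incubated 1 h with ligand-free nuclear receptor dimers in PBS pH 7.4, 2% milk, 0.02% Triton X-100, 1 mM DTT, 0.2 mg/mL BSA and 0.4 mg/ml salmon testes DNA. Antibodies against each partner (one per run) detected binding, and scanned fluorescence was regression-normalized. Binding z-scores use random background probes as reference.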

[2] = system: PPARg:RXRa IVT, anti-PPARg (NR concentration 270 nM, RXRa partner concentration 90 nM)
Method in brief: as §1

[3] = system: PPARg DBDmut:RXRa IVT, anti-PPARg (DBD mutation: PPARg1 K132A/R137A, NR concentration 270 nM, RXRa partner concentration 90 nM)
Method in brief: as §1

[4] = system: PPARg DBDmut IVT, anti-PPARg (DBD mutation: PPARg1 K132A/R137A, NR concentration 270 nM)
Method in brief: as §1

[5] = system: PPARg homodimer (NR concentration 180 nM)
Method in brief: as §1

[6] = system: PXR:RXRa (NR concentration 270 nM, RXRa partner concentration 90 nM)
Method in brief: as §1

[7] = system: PXR homodimer (NR concentration 270 nM)
Method in brief: as §1

[8] = system: RARa:RXR (NR concentration 270 nM, RXRa partner concentration 90 nM)
Method in brief: as §1

[9] = system: RARa homodimer (NR concentration 270 nM)
Method in brief: as §1

[10] = system: RARb:RXRa (NR concentration 270 nM, RXRa partner concentration 90 nM)
Method in brief: as §1

Sequence	PBM binding z-score [1]	PBM binding z-score [2]	PBM binding z-score [3]	PBM binding z-score [4]	PBM binding z-score [5]	PBM binding z-score [6]	PBM binding z-score [7]	PBM binding z-score [8]	PBM binding z-score [9]	PBM binding z-score [10]
TTACCAAGGTGAAGTTCGTTGATCCCTCTGTAGA	2.04	2.68	0.229	0.131	0.308	1.23	0.329	0.86	-0.298	1.75
CCAGACAGGTGAGAAGGTAACTCGGCCTCGATTA	1.02	0.832	-0.526	-1.05	0.472	-0.382	-0.139	-0.0873	0.15	0.513
TCTAGTTGGTCAAAGATCACACACTCGAAATGCG	2.51	2.84	1.33	1.22	1.93	1.07	0.547	1.77	0.928	1.3
ATATGTAGGTTAGCTGGGGTCATTAAGACTAGGC	7.01	6.64	3.24	2.7	2.8	5.91	3.46	5.15	1.22	3
ACTAGCAGGCCACGGGTCACTCAAGATTAGTCCG	1.77	3.02	0.251	-0.351	0.555	1.52	-0.598	2.05	-0.386	2.17
ACTAGCAGGCCAAGGGTCACTGAAGATTAGTCCG	1.21	4.08	0.528	0.377	5.87	3.39	-0.283	4.86	0.818	3.76
TCTTGTAGATCAAAGGTTAAGCAAGCCGAAGCCT	2.3	4.26	1.03	0.316	0.998	2.14	-0.0892	3.34	-0.483	2.11
TCGAGTAGGGTAGTCGGGGCATTCAGCCAACATA	1.33	0.997	-1.17	-0.743	0.299	-0.12	-0.394	-0.233	-0.527	0.0213
TCATATAGGTAAAAAGTGAAAGTCGGTGTGGTAA	4.48	2.54	1	0.168	0.986	0.581	0.658	0.666	0.947	0.366
CGACCAAGGTCAATGCTAGGTCAGTGAAAGCATT	3.29	3.59	-0.925	-0.0967	4.22	4.59	0.845	5.71	0.803	5.03
GCGACTGGGGCAAAGCAGGTTACAATAAGGTTGG	4.73	3.71	-0.466	-0.774	0.387	0.661	-0.376	0.904	-0.625	1.06
TGATATAGGTAAAAGGTGAAAGTCGGTGTGGTAA	5.38	5.55	1.59	1.77	1.8	1.68	0.555	2.78	1.18	2.05
TGAATGAGGTTGAAGATCAGGGAACGTGGCGTCG	-0.653	0.294	0.451	0.38	-0.432	-0.193	-0.315	0.257	-0.208	0.206
TCTTGTAGATCAACGGGAGGTTAAGAAAGATCGA	2.28	0.974	0.226	-0.0514	0.14	0.94	0.02	1.14	0.281	0.648
ACTAGCAGGCCAAGTTTGTGTCACTCAAACAAAG	0.66	0.636	-0.284	-0.278	-0.972	-0.323	-0.685	-0.217	-0.826	0.471
GCAGACAGGTGAAACGCAGGTACCTCAGGGTGGC	0.673	0.204	-1.1	-1.9	-1.33	-0.784	-0.782	-0.474	-1.48	0.346
CTCGAAAGGTCGGCTGAGGTGAGTATACGGATAA	-0.0166	1	-0.0144	-0.891	1.16	4.09	-0.42	3.02	-0.275	3.56
GGAACGAGTGCAAGTTGATAGCAGAGTTTGATGG	-0.142	-0.639	0.145	-0.69	-0.875	0.885	1.16	-0.297	-1.23	0.365
AATCAAAGTTCACTAGGTAACGTAAGATTCAGCT	2.41	4.17	1.22	1.64	2.31	3.75	2	2.5	1.15	4.72
CAAACTAGGTCACAGAGGTCAAAGTGCGTGCGTA	8.28	9.04	1.58	0.779	3.18	6.72	9.97	7.47	2.13	5.4
CCTACTGAGCCAAAGGTCATTGATTCCAATGCTC	1.79	3.91	0.27	0.224	5.35	5.49	2.67	5.91	2.36	4.57
CAAACTGGGTCACCGGAAGGTCAAAGTCCGCATG	8.13	8.83	1.41	0.892	6.19	5.57	1.27	6.73	0.623	4.9
CCTACTGGGCCACGAAAGGTCATTGTTTCAGTGA	5.79	6.05	1.13	0.571	3.37	5.45	2.06	5.42	0.917	4.06
AGAACGAGGGCAATGATTTGATAGCACGGGTGGC	3.4	2.89	0.782	0.14	0.437	0.447	0.328	0.36	0.605	1.95

Source: the supplement of paper PMC6555819
